PubChem BioAssay AID1159580 (chemical genetic matrix, 2015)
About 2,000 (36%) of roughly 5,500 compounds were called active. Another 18% or so got no clear call; they are omitted. Rule as the data show it: active = normalized growth mostly below about 0.91 (no sharp cut-off); inconclusive = no clear call, values can overlap the other calls; inactive = mostly above about 0.92. This is one part of the list.

Test: chemical genetic growth profiling, strain panel (AID 1159580);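 also: tested at 20 µM; growth read once vehicle control cultures reached saturation at 30 °C; 1 = growth at the plate median or of vehicle wells; lower values mean less growth of the strain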
Conditions: growth OD

Measured: normalized growth

COc1cc(O)c(C(=O)/C=C/c2ccccc2)c(OC)c1
active: S. cerevisiae deletion strains, locus YAL013W, strain DEP1, stronger effect = lower value 0.897 | S. cerevisiae deletion strains, locus YBR009C, strain hhf1, stronger effect = lower value 0.846 | S. cerevisiae deletion strains, locus YBR023C, strain chs3, stronger effect = lower value 0.893 | S. cerevisiae deletion strains, locus YBR279W, strain paf1, stronger effect = lower value 0.894 | S. cerevisiae deletion strains, locus YCL011C, strain gbp2, stronger effect = lower value 0.867 | S. cerevisiae deletion strains, locus YCL016C, strain dcc1, stronger effect = lower value 0.861 | S. cerevisiae deletion strains, locus YDL074C, strain BRE1, stronger effect = lower value 0.682 | S. cerevisiae deletion strains, locus YDL134C, strain PPH21, stronger effect = lower value 0.807 | S. cerevisiae deletion strains, locus YDL192W, strain arf1, stronger effect = lower value 0.796 | S. cerevisiae deletion strains, locus YDR101C, strain arx1, stronger effect = lower value 0.857 | S. cerevisiae deletion strains, locus YDR137W, strain rgp1, stronger effect = lower value 0.717 | S. cerevisiae deletion strains, locus YDR195W, strain ref2 1.18 [resistant] | S. cerevisiae deletion strains, locus YDR318W, strain mcm21, stronger effect = lower value 0.816 | S. cerevisiae deletion strains, locus YDR392W, strain spt3, stronger effect = lower value 0.373 | S. cerevisiae deletion strains, locus YDR502C, strain sam2, stronger effect = lower value 0.819 | S. cerevisiae deletion strains, locus YER015W, strain faa2, stronger effect = lower value 0.89 | S. cerevisiae deletion strains, locus YER110C, stronger effect = lower value 0.863 | S. cerevisiae deletion strains, locus YER155C, strain BEM2 (second series), stronger effect = lower value 0.807 | S. cerevisiae deletion strains, locus YER155C, strain BEM2, stronger effect = lower value 0.625 | S. cerevisiae deletion strains, locus YGL086W, strain mad1, stronger effect = lower value 0.794 | S. cerevisiae deletion strains, locus YGL240W, strain doc1, stronger effect = lower value 0.819 | S. cerevisiae deletion strains, locus YGL248W, strain PDE1, stronger effect = lower value 0.8 | S. cerevisiae deletion strains, locus YGL253W, strain hxk2, stronger effect = lower value 0.85 | S. cerevisiae deletion strains, locus YGR135W, strain pre9, stronger effect = lower value 0.83 | S. cerevisiae deletion strains, locus YGR229C, strain SMI1, stronger effect = lower value 0.681 | S. cerevisiae deletion strains, locus YGR252W, strain gcn5, stronger effect = lower value 0.667 | S. cerevisiae deletion strains, locus YHR079C, strain IRE1 (second series), stronger effect = lower value 0.909 | S. cerevisiae deletion strains, locus YHR094C, strain hxt1, stronger effect = lower value 0.917 | S. cerevisiae deletion strains, locus YHR129C, strain ARP1, stronger effect = lower value 0.857 | S. cerevisiae deletion strains, locus YHR142W, strain chs7, stronger effect = lower value 0.791 | S. cerevisiae deletion strains, locus YHR200W, strain rpn10, stronger effect = lower value 0.891 | S. cerevisiae deletion strains, locus YIR030C, strain dcg1, stronger effect = lower value 0.898 | S. cerevisiae deletion strains, locus YJL095W, strain BCK1, stronger effect = lower value 0.574 | S. cerevisiae deletion strains, locus YJL129C, strain trk1, stronger effect = lower value 0.779 | S. cerevisiae deletion strains, locus YJL164C, strain tpk1, stronger effect = lower value 0.858 | S. cerevisiae deletion strains, locus YJL166W, strain qcr8, stronger effect = lower value 0.792 | S. cerevisiae deletion strains, locus YJL187C, strain SWE1 (second series), stronger effect = lower value 0.866 | S. cerevisiae deletion strains, locus YKL068W, stronger effect = lower value 0.934 | S. cerevisiae deletion strains, locus YKL160W, strain elf1, stronger effect = lower value 0.852 | S. cerevisiae deletion strains, locus YKR001C, strain vps1, stronger effect = lower value 0.642 | S. cerevisiae deletion strains, locus YLL001W, strain dnm1, stronger effect = lower value 0.899 | S. cerevisiae deletion strains, locus YLR027C, strain aat2, stronger effect = lower value 0.859 | S. cerevisiae deletion strains, locus YLR039C, strain RIC1, stronger effect = lower value 0.674 | S. cerevisiae deletion strains, locus YLR058C, strain SHM2, stronger effect = lower value 0.848 | S. cerevisiae deletion strains, locus YLR102C, strain apc9, stronger effect = lower value 0.922 | S. cerevisiae deletion strains, locus YLR221C, strain rsa3, stronger effect = lower value 0.844 | S. cerevisiae deletion strains, locus YLR258W, strain gsy2, stronger effect = lower value 0.907 | S. cerevisiae deletion strains, locus YLR262C, strain YPT6 (second series), stronger effect = lower value 0.774 | S. cerevisiae deletion strains, locus YLR268W, strain sec22, stronger effect = lower value 0.804 | S. cerevisiae deletion strains, locus YLR320W, strain mms22, stronger effect = lower value 0.748 | S. cerevisiae deletion strains, locus YLR371W, strain rom2, stronger effect = lower value 0.8 | S. cerevisiae deletion strains, locus YLR418C, strain cdc73, stronger effect = lower value 0.41 | S. cerevisiae deletion strains, locus YML032C, strain rad52, stronger effect = lower value 0.826 | S. cerevisiae deletion strains, locus YML120C, strain ndi1, stronger effect = lower value 0.866 | S. cerevisiae deletion strains, locus YML124C, strain tub3, stronger effect = lower value 0.923 | S. cerevisiae deletion strains, locus YMR078C, strain ctf18, stronger effect = lower value 0.898 | S. cerevisiae deletion strains, locus YMR205C, strain PFK2, stronger effect = lower value 0.805 | S. cerevisiae deletion strains, locus YMR223W, strain ubp8, stronger effect = lower value 0.87 | S. cerevisiae deletion strains, locus YMR307W, strain GAS1, stronger effect = lower value 0.502 | S. cerevisiae deletion strains, locus YNL071W, strain lat1, stronger effect = lower value 0.503 | S. cerevisiae deletion strains, locus YNL233W, strain BNI4, stronger effect = lower value 0.766 | S. cerevisiae deletion strains, locus YNL298W, strain CLA4, stronger effect = lower value 0.879 | S. cerevisiae deletion strains, locus YNL307C, strain MCK1, stronger effect = lower value 0.301 | S. cerevisiae deletion strains, locus YOL147C, strain pex11, stronger effect = lower value 0.739 | S. cerevisiae deletion strains, locus YOR070C, strain gyp1, stronger effect = lower value 0.897 | S. cerevisiae deletion strains, locus YOR083W, strain WHI5, stronger effect = lower value 0.852 | S. cerevisiae deletion strains, locus YOR106W, strain vam3, stronger effect = lower value 0.802 | S. cerevisiae deletion strains, locus YOR136W, strain idh2, stronger effect = lower value 0.907 | S. cerevisiae deletion strains, locus YOR144C, strain elg1, stronger effect = lower value 0.878 | S. cerevisiae deletion strains, locus YOR184W, strain ser1, stronger effect = lower value 0.602 | S. cerevisiae deletion strains, locus YOR265W, strain rbl2, stronger effect = lower value 0.903 | S. cerevisiae deletion strains, locus YOR290C, strain snf2, stronger effect = lower value 0.853 | S. cerevisiae deletion strains, locus YPL051W, strain arl3, stronger effect = lower value 0.82 | S. cerevisiae deletion strains, locus YPL078C, strain atp4, stronger effect = lower value 0.864 | S. cerevisiae deletion strains, locus YPL106C, strain sse1, stronger effect = lower value 0.772 | S. cerevisiae deletion strains, locus YPL240C, strain hsp82, stronger effect = lower value 0.919 | S. cerevisiae deletion strains, locus YPR119W, strain clb2, stronger effect = lower value 0.921 | S. cerevisiae deletion strains, locus YPR163C, strain tif3, stronger effect = lower value 0.605 | S. cerevisiae deletion strains, locus YPR167C, strain met16, stronger effect = lower value 0.869 | S. cerevisiae deletion strains, strain wtn01, stronger effect = lower value 0.816
inactive: S. cerevisiae deletion strains, locus YAL021C, strain ccr4, stronger effect = lower value 0.998 | S. cerevisiae deletion strains, locus YAL026C, strain drs2, stronger effect = lower value 0.945 | S. cerevisiae deletion strains, locus YAL030W, strain snc1, stronger effect = lower value 0.941 | S. cerevisiae deletion strains, locus YBL061C, strain skt5, stronger effect = lower value 0.928 | S. cerevisiae deletion strains, locus YBR021W, strain FUR4, stronger effect = lower value 0.895 | S. cerevisiae deletion strains, locus YBR171W, strain sec66, stronger effect = lower value 0.957 | S. cerevisiae deletion strains, locus YBR229C, strain ROT2, stronger effect = lower value 0.942 | S. cerevisiae deletion strains, locus YBR231C, strain swc5, stronger effect = lower value 0.917 | S. cerevisiae deletion strains, locus YCL029C, strain bik1, stronger effect = lower value 0.923 | S. cerevisiae deletion strains, locus YCL061C, strain MRC1, stronger effect = lower value 0.922 | S. cerevisiae deletion strains, locus YCL069W, strain vba3, stronger effect = lower value 0.946 | S. cerevisiae deletion strains, locus YCR088W, strain abp1, stronger effect = lower value 0.96 | S. cerevisiae deletion strains, locus YDL005C, strain med2, stronger effect = lower value 0.98 | S. cerevisiae deletion strains, locus YDL035C, strain GPR1, stronger effect = lower value 0.907 | S. cerevisiae deletion strains, locus YDL040C, strain nat1, stronger effect = lower value 0.937 | S. cerevisiae deletion strains, locus YDL101C, strain DUN1, stronger effect = lower value 0.916 | S. cerevisiae deletion strains, locus YDL185W, strain tfp1, stronger effect = lower value 0.945 | S. cerevisiae deletion strains, locus YDR001C, strain nth1, stronger effect = lower value 0.947 | S. cerevisiae deletion strains, locus YDR069C, strain doa4, stronger effect = lower value 0.963 | S. cerevisiae deletion strains, locus YDR159W, strain sac3, stronger effect = lower value 0.975 | S. cerevisiae deletion strains, locus YDR162C, strain NBP2, stronger effect = lower value 0.947 | S. cerevisiae deletion strains, locus YDR297W, strain sur2, stronger effect = lower value 0.947 | S. cerevisiae deletion strains, locus YDR334W, strain swr1, stronger effect = lower value 0.972 | S. cerevisiae deletion strains, locus YDR335W, strain msn5, stronger effect = lower value 0.949 | S. cerevisiae deletion strains, locus YDR388W, stronger effect = lower value 0.932 | S. cerevisiae deletion strains, locus YEL003W, strain gim4, stronger effect = lower value 0.914 | S. cerevisiae deletion strains, locus YEL037C, strain rad23, stronger effect = lower value 0.948 | S. cerevisiae deletion strains, locus YEL061C, strain CIN8 (second series), stronger effect = lower value 0.966 | S. cerevisiae deletion strains, locus YER016W, strain bim1, stronger effect = lower value 0.945 | S. cerevisiae deletion strains, locus YER111C, strain swi4, stronger effect = lower value 0.987 | S. cerevisiae deletion strains, locus YER167W, strain BCK2, stronger effect = lower value 0.95 | S. cerevisiae deletion strains, locus YFR010W, strain ubp6, stronger effect = lower value 0.944 | S. cerevisiae deletion strains, locus YGL078C, strain dbp3, stronger effect = lower value 0.943 | S. cerevisiae deletion strains, locus YGL167C, strain pmr1, stronger effect = lower value 0.921 | S. cerevisiae deletion strains, locus YGL173C, strain kem1, stronger effect = lower value 0.921 | S. cerevisiae deletion strains, locus YGL227W, strain vid30, stronger effect = lower value 0.968 | S. cerevisiae deletion strains, locus YHR013C, strain ard1, stronger effect = lower value 1.01 | S. cerevisiae deletion strains, locus YHR027C, strain rpn1, stronger effect = lower value 0.942 | S. cerevisiae deletion strains, locus YHR030C, strain SLT2, stronger effect = lower value 0.924 | S. cerevisiae deletion strains, locus YIL066C, strain RNR3, stronger effect = lower value 0.867 | S. cerevisiae deletion strains, locus YIL073C, strain SPO22, stronger effect = lower value 0.733 | S. cerevisiae deletion strains, locus YIL125W, strain kgd1, stronger effect = lower value 0.944 | S. cerevisiae deletion strains, locus YJL092W, strain hpr5, stronger effect = lower value 0.945 | S. cerevisiae deletion strains, locus YJL095W, strain BCK1 (second series), stronger effect = lower value 0.945 | S. cerevisiae deletion strains, locus YJL115W, strain asf1, stronger effect = lower value 0.979 | S. cerevisiae deletion strains, locus YJL134W, strain LCB3, stronger effect = lower value 0.953 | S. cerevisiae deletion strains, locus YJL154C, strain vps35, stronger effect = lower value 0.975 | S. cerevisiae deletion strains, locus YJL168C, strain set2, stronger effect = lower value 0.943 | S. cerevisiae deletion strains, locus YKL009W, strain mrt4, stronger effect = lower value 0.89 | S. cerevisiae deletion strains, locus YKL085W, strain MDH1 (second series), stronger effect = lower value 0.952 | S. cerevisiae deletion strains, locus YKL085W, strain MDH1, stronger effect = lower value 0.952 | S. cerevisiae deletion strains, locus YKL190W, strain CNB1, stronger effect = lower value 0.953 | S. cerevisiae deletion strains, locus YKR026C, strain gcn3, stronger effect = lower value 0.95 | S. cerevisiae deletion strains, locus YKR091W, strain srl3, stronger effect = lower value 0.942 | S. cerevisiae deletion strains, locus YLL026W, stronger effect = lower value 0.937 | S. cerevisiae deletion strains, locus YLL041C, strain sdh2, stronger effect = lower value 0.943 | S. cerevisiae deletion strains, locus YLR262C, strain YPT6, stronger effect = lower value 0.708 | S. cerevisiae deletion strains, locus YLR342W, strain FKS1 (second series), stronger effect = lower value 0.876 | S. cerevisiae deletion strains, locus YLR342W, strain FKS1, stronger effect = lower value 0.93 | S. cerevisiae deletion strains, locus YLR357W, strain rsc2, stronger effect = lower value 1.01 | S. cerevisiae deletion strains, locus YLR370C, strain arc18, stronger effect = lower value 0.943 | S. cerevisiae deletion strains, locus YLR384C, strain iki3, stronger effect = lower value 0.947 | S. cerevisiae deletion strains, locus YML016C, strain PPZ1, stronger effect = lower value 0.931 | S. cerevisiae deletion strains, locus YMR058W, strain fet3, stronger effect = lower value 0.918 | S. cerevisiae deletion strains, locus YMR125W, strain sto1, stronger effect = lower value 0.893 | S. cerevisiae deletion strains, locus YMR129W, stronger effect = lower value 0.937 | S. cerevisiae deletion strains, locus YMR231W, strain pep5, stronger effect = lower value 0.967 | S. cerevisiae deletion strains, locus YNL067W, strain RPL9B, stronger effect = lower value 0.925 | S. cerevisiae deletion strains, locus YNL128W, strain TEP1, stronger effect = lower value 0.95 | S. cerevisiae deletion strains, locus YNL209W, strain ssb2, stronger effect = lower value 0.95 | S. cerevisiae deletion strains, locus YNL248C, strain rpa49, stronger effect = lower value 0.951 | S. cerevisiae deletion strains, locus YNL250W, strain rad50, stronger effect = lower value 0.979 | S. cerevisiae deletion strains, locus YNL271C, strain bni1, stronger effect = lower value 0.953 | S. cerevisiae deletion strains, locus YNL322C, strain KRE1 (second series), stronger effect = lower value 0.947 | S. cerevisiae deletion strains, locus YNL322C, strain KRE1, stronger effect = lower value 0.948 | S. cerevisiae deletion strains, locus YNR049C, strain mso1, stronger effect = lower value 0.964 | S. cerevisiae deletion strains, locus YNR052C, strain pop2, stronger effect = lower value 0.946 | S. cerevisiae deletion strains, locus YOL006C, strain TOP1, stronger effect = lower value 0.733 | S. cerevisiae deletion strains, locus YOL012C, strain htz1 1.12 | S. cerevisiae deletion strains, locus YOR001W, strain rrp6, stronger effect = lower value 0.894 | S. cerevisiae deletion strains, locus YOR061W, strain CKA2, stronger effect = lower value 0.957 | S. cerevisiae deletion strains, locus YOR069W, strain VPS5, stronger effect = lower value 0.94 | S. cerevisiae deletion strains, locus YOR080W, strain dia2, stronger effect = lower value 0.966 | S. cerevisiae deletion strains, locus YOR270C, strain vph1, stronger effect = lower value 0.811 | S. cerevisiae deletion strains, locus YOR316C, strain cot1, stronger effect = lower value 0.931 | S. cerevisiae deletion strains, locus YPR141C, strain kar3, stronger effect = lower value 0.96 | S. cerevisiae strains, strain wild type, stronger effect = lower value 0.905
